Screening results deposited in PubChem by National Center for Advancing Translational Sciences (NCATS).
Rows were chosen to be rich in hits. Some 15% of all compounds tested hit in one or more screens of this group.
HCMV antiviral – inhibitors of human cytomegalovirus. HFF cells, HCMV-luciferase reporter, 72 h; hits give low values. activity change, negative = inhibition, % at 57.5 µM. 410,000 compounds, 4.5% hits. AID 1259415; in the data active = activity change below about -60%; inconclusive = no clear call, values can overlap the other calls; inactive = above about -39%; also: % is scaled to controls: 0 for no effect and ±100 for the full control effect
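Screen run at 2 compound doses on HFFs infected with reporter HCMV, MOI 1 PFU/cell. Luciferase activity from cell lysates at 72 h post infection gave inhibition relative to buffer-only and Salinomycin wells.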
Sm TGR inh – blocks Schistosoma mansoni thioredoxin glutathione reductase; purified TGR, DTNB reduction, TNB absorbance 405 nm; 360,000 compounds, 3% hits; Q962Y6; Potency, µM (titrated, usually from 114 µM), without a hit: top-dose activity change, negative = inhibition, actives largely listed as inhibitors; also: potency is read from the fitted curve at half-maximal effect; % is scaled to controls: 0 for no effect and ±100 for the full control effect; nearly all actives have a fitted effect of over 60% in size
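Kinetic colorimetric format: TGR-catalysed, NADPH-driven DTNB reduction monitored via TNB absorbance. Enzyme dispensed at 20 nM; compound exposure 15 min at room temperature before reaction start.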
Pf growth 96h – inhibits malaria parasite growth, 96 h. P. falciparum luciferase reporter growth, 96 h. Potency, µM (series often up to 28.7 µM), for the others: top-dose activity change, negative = inhibition, most hits filed as inhibitors. 320,000 compounds, 6.9% hits; also: potency is read from the fitted curve at half-maximal effect; % is scaled to controls: 0 for no effect and ±100 for the full control effect
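P. falciparum expressing integrated firefly luciferase grown in erythrocytes (2% hematocrit, 0.05% parasitemia final) with compounds for 96 hours at 37 C, 5% CO2. Growth inhibition read as loss of luminescence after adding luciferase detection reagent.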
HCV inhibitor – inhibitors of hepatitis C virus infection | Huh7.5.1 HCVcc-Cre infection, luciferase reporter, 44 h | Potency, µM (titrated, usually from 41.8 µM), for the others: at the top dose activity change, negative = inhibition, hits mostly inhibitors | 340,000 compounds, 3.4% hits | AID 651820; also: potency is read from the fitted curve at half-maximal effect; % is scaled to controls: 0 for no effect and ±100 for the full control effect
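Compounds are dispensed onto cells plated 4 h earlier at 1,000 per well, with HCVcc-Cre virus (about 0.5 moi) added next. Following 44 h of culture, luminescent signal is measured for 15 sec after 15 min with substrate at room temperature.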
Pf growth 48h – inhibits P. falciparum growth in the first generation, 48 h | P. falciparum luciferase growth in erythrocytes, 48 h | Potency, µM (top dose mostly 28.7 µM), inactives show top-dose activity change, negative = inhibition, most hits filed as inhibitors | 310,000 compounds, 5.9% hits; also: potency is read from the fitted curve at half-maximal effect; % is scaled to controls: 0 for no effect and ±100 for the full control effect
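Erythrocytes infected with P. falciparum carrying an integrated firefly luciferase reporter (2% hematocrit, 0.1% parasitemia final) were exposed to compounds in RPMI 1640 with 0.5% Albumax at 37 C, 5% CO2. Growth inhibition was scored as reduced luminescence.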
SARS PLP yeast – SARS-CoV PLP inhibition in yeast | S. cerevisiae expressing SARS-CoV PLpro, growth rescue | Potency, µM (top dose mostly 32.9 µM), without a hit: at the top dose activity, positive = growth rescue, hits mostly activators | 330,000 compounds, 0.19% hits; calls by dose curve; also: potency is read from the fitted curve at half-maximal effect; 0% is about no effect; nearly all actives have a fitted effect of over 55% in size
Numbers without * were called inactive; ? = inconclusive; . = no result shown; [ ] = dose if it differs, or a comment. Unless noted, calls follow the shape of the dose curve; as a rule, active = well fitted curve in the direction sought with a large enough effect; inconclusive = small, poorly fitted or top-dose-only effect, or another doubt; inactive = no such curve, though single readings can be large; an effect the other way counts as inactive or inconclusive.

SMILES	HCMV antiviral	Sm TGR inh	Pf growth 96h	HCV inhibitor	Pf growth 48h	SARS PLP yeast
CCCCN(C)CCCNC(=O)Cn1ncc2c3ccccc3n(Cc3cc(C)ccc3C)c2c1=O	-99.3*	-17.7%	.	.	.	.
CC(=O)Oc1cccc(N2C(=O)C3C4C=CC(CC4)C3C2=O)c1 (configuration not stated)	.	44.7µM*	39.3%	6.9%	.	0.1%
N=c1c2c(ncn1Cc1ccco1)Oc1c(ccc3ccccc13)C2c1ccccc1 (configuration not stated)	-38.3	-1.7%	?	?	14.7µM*	-35.3%
Nc1nnnn1/N=C/c1ccccn1	-22.0	-10.6%	6.57µM*	7.6%	27.4%	11.5%
CN1CCN(c2ccc(-c3cccc(NC(=O)COc4ccc(Cl)cc4)c3)nn2)CC1	-4.8	-1.4%	?	?	?	-2.5%
O=C(CSc1nnc(Cc2cc(=O)[nH]c(=O)[nH]2)n1-c1ccccc1)N1CCCc2ccccc21	34.3	-20.1%	-26.7%	-2.2%	-7.4%	-4.9%
COc1cccc(NC(=O)c2cnc(NS(=O)(=O)c3ccccc3)nc2)c1	-4.5	.	.	.	.	.
Cc1ccc2oc(=O)c3cc(C(=O)NCCCN4CCc5ccccc5C4)sc3c2c1	11.4	-20.4%	11.7µM*	-19.9%	-16.9%	-4.4%
COc1ccc(NC(=O)N(C)C[C@H]2Oc3c(NC(=O)Nc4ccc(C(F)(F)F)cc4)cccc3C(=O)N([C@H](C)CO)C[C@@H]2C)cc1	12.8	.	.	6.31µM*	.	11.5%
Cc1cccc(Cc2c(C)nc3c(-c4ccccc4)c(C)[nH]n3c2=O)c1	-79.4*	-23.2%	.	.	.	.
CC(=O)c1cccc(NC(=O)C2CCN(S(=O)(=O)c3ccc(C)cc3)CC2)c1	-11.9	-18.1%	?	-12.6%	-5.6%	-17.1%
Cc1[nH]c2ccc(OCc3ccccc3)cc2c1CCN	7.2	24.9%	?	-27.9%	-29.7%	-10.0%
Cc1nc(NCc2ccc(S(N)(=O)=O)cc2)c2c(C)c(C)sc2n1	-20.4	6.0%	12.2%	-29.9%	?	1.3%
Cc1ccc(N2CCN(CC(O)COc3ccccc3)CC2)cc1 (configuration not stated)	-18.1	-13.1%	27.3%	-9.0%	-9.9%	1.4%
COc1ccc(C(=O)/C=C2\Sc3ccccc3N2C)cc1	127.1	.	169.1%	10µM*	31.2%	-0.9%
Cc1ccc2[nH]c3c(NCCN4CCOCC4)ncnc3c2c1	-22.7	-17.5%	28.7%	-24.9%	4.15µM*	-0.4%
Cc1ccc(S(=O)(=O)N2CCCCC2CCNC(=O)C(=O)NCC2CCCO2)cc1 (configuration not stated)	-19.2	-1.0%	-24.0%	-15.7%	-4.5%	4.6%
COc1cccc(-c2cc3c(Nc4cc(OC)c(OC)c(OC)c4)nccc3[nH]2)c1	-33.9	.	.	.	.	.
Cc1oc2c(cc(NS(=O)(=O)c3ccc4c5c(cccc35)C(=O)N4)c3ccccc32)c1C(=O)OC(C)C	-4.7	-32.9%	-13.4%	?	?	0.5%
NC(=O)CCC(NC(=O)OCc1ccccc1)C(=O)OCC(=O)c1ccccc1 (configuration not stated)	59.0	.	.	.	.	.
CCCNC(=S)Nc1cc2oc3ccccc3c2cc1OC	7.1	-8.5%	3.29µM*	?	?	11.8%
COc1ccc(CN(C(=O)Cc2c[nH]c3ccccc23)C(C(=O)NC2CCCCC2)c2ccc(C)o2)cc1 (configuration not stated)	?	8.0%	5.22µM*	?	5.22µM*	-5.9%
O=C(c1cc(COc2ccc(F)cc2Cl)on1)N1CCCC(OCc2cccnc2)C1 (configuration not stated)	?	2.1%	?	?	?	-1.5%
O=C(Nc1c(-c2ccc(Cl)cc2)[nH][nH]c1=O)c1ccccc1Cl	-10.9	.	.	.	.	.
COCC(=O)OC1CCn2c1nc1c2C(=O)C(C)=C(NC(C)=O)C1=O (configuration not stated)	-79.2*	.	.	14.1µM*	.	.
SMILES	HCMV antiviral	Sm TGR inh	Pf growth 96h	HCV inhibitor	Pf growth 48h	SARS PLP yeast
CN(CCCNC(=O)Cn1ncc2c([nH]c3ccccc32)c1=O)Cc1ccccc1	5.9	-21.8%	.	.	.	.
CCCCn1c(NC(C)CC)nc2c1c(=O)[nH]c(=O)n2C (configuration not stated)	-2.2	-1.3%	4.65µM*	8.3%	?	-5.0%
Cc1onc(-c2ccccc2)c1C(=O)Nc1ncc([N+](=O)[O-])s1	-95.5*	-2.6%	35.2%	?	?	-13.5%
CCOC(=O)c1ccc(NC(=O)CSc2ccc(-c3ccccn3)nn2)cc1	-6.8	9.4%	?	?	-15.9%	-0.2%
O=C(NC1CCCCCC1)c1c(O)nc2sccn2c1=O	-25.4	-6.5%	4.65µM*	21.4%	6.57µM*	-39.8%
CCC(=O)NC(=S)Nc1ccc(-c2nc3ccc(C)cc3s2)cc1	41.3	1.2%	11.7µM*	-6.1%	122.7%	6.7%
COC(=O)[C@]12CCCCC=C1N(Cc1ccc(Cl)cc1Cl)C(=O)[C@H](CC(=O)N1CCC(c3ccccc3)CC1)C2	-18.2	.	.	.	.	.
Cc1cc(OCC(=O)Nc2ccncc2)ccc1Cl	-29.7	-5.4%	?	?	-3.7%	-8.6%
COc1ccc(C2C(C(=O)/C=C/c3ccco3)=C(O)C(=O)N2CCN2CCOCC2)cc1OC (configuration not stated)	-33.8	11.2µM*	-25.2%	-0.2%	4.4%	-2.7%
NC(=O)c1cccc(-c2coc3c(C(=O)NCCc4ccccc4)cccc23)c1	42.5	.	.	.	.	.
CC(=O)Nc1cccc(NC(=O)CCn2c(=O)sc3ccccc32)c1	23.6	-4.4%	75.9%	2.4%	25.0%	-0.3%
Clc1ccc(-c2nnc3n2-c2ccccc2SC3)cc1	-7.1	0.4%	14.7%	-24.7%	33.4%	-1.4%
Cc1nn2c3c(cnc2c1-c1ccccc1)C(=O)CC(c1ccco1)C3 (configuration not stated)	-26.8	35.5µM*	.	-13.8%	1.47µM*	0.1%
